DRD3 agonist = qHTS of D3 Dopamine Receptor Agonist: qHTS. D3R DiscoveRx beta-arrestin cells, luminescence, 90 min. D(3) dopamine receptor (Homo sapiens), P35462. actives 0.58% (n = 410,000). AID 652048, 2013. max activation, %; in the data active = max activation above about 30%; note: 0% is about no effect
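Cells at 1500/well, incubated overnight, then treated with pinned compounds (dopamine as control) for 90 min at 37 degrees C. DiscoveRx reagent added for 30 - 60 minutes at room temperature; luminescence read.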
TSHR antagonist = Antagonists of the Thyroid Stimulating Hormone Receptor: HTS campaign; actives 0.2% (n = 330,000); TSHR-expressing cells, TSH-stimulated cAMP HTRF, 2 h; hits give low values; activity change, negative = inhibition, % at 11.5 µM; Thyrotropin receptor (Homo sapiens), P16473;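 active = activity change below a set negative limit, meaning inhibition stronger than a set level, cut at about -70% in these data; inconclusive = activity change between two set negative limits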; note: % is set by controls: 0 for no effect and ±100 for the full control effect
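TSHR-expressing cells, 200/well, pre-treated with compound, then stimulated with EC80 TSH (4nM final) for 2 hours at 37 deg C. cAMP measured by competitive HTRF: anti-cAMP cryptate antibody in lysis buffer plus cAMP-d2, read after 30 minutes at room temperature.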
B2AR arrestin = qHTS assay of beta-arrestin-biased ligands of beta2-adrenergic receptor; Beta-2 adrenergic receptor (Homo sapiens), P07550; beta-arrestin recruitment to beta2AR, cell-based reporter; Potency, µM (titrated, usually from 46.1 µM), inactives show at the highest dose activation, hits mostly activators; actives 0.02% (n = 330,000); active = well fitted activation curve with a large enough effect; inconclusive = small, poorly fitted or top-dose-only effect;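 note: potency is the fitted concentration of half-maximal effect; 0% = DMSO controls and full agonism = EC100 isoproterenol or metaproterenol; nearly all actives have a fitted effect of over 65% in size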
Target sequence (P07550 whole entry, looked up): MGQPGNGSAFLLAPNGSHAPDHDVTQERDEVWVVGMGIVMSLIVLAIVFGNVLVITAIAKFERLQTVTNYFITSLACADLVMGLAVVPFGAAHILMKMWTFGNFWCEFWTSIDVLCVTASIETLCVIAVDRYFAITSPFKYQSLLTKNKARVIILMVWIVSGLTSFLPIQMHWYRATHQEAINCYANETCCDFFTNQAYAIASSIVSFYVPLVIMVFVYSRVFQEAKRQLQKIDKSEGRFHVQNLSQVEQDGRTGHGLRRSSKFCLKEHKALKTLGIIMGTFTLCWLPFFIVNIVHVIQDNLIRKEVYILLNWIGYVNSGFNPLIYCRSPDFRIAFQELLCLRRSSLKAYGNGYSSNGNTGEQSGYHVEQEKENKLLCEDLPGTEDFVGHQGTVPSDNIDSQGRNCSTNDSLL
DRD3 antagonist = qHTS of D3 Dopamine Receptor Antagonist: qHTS. D3R cells, DiscoveRx beta-arrestin luminescence, antagonist mode; hits give low values. actives 2.5% (n = 360,000). max response, negative = inhibition, %. D(3) dopamine receptor (Homo sapiens), P35462; in the data active = max response below about -50%; inconclusive = no clear call, values can overlap the other calls; note: % is set by controls: 0 for no effect and ±100 for the full control effect
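Cells plated overnight at 1500 cells/well, then exposed to library compounds with dopamine controls for 90 minutes at 37 degrees C. DiscoveRx reagent added for 30–60 minutes at room temperature; luminescence read, quantitative HTS format.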
The depositor's hits bear a star; ? = inconclusive; . = not tested or not shown; ! = not active in a repeat. Rows were chosen to be rich in hits. Some 2.9% of all compounds tested hit in one or more screens of this group.

SMILES | DRD3 agonist | TSHR antagonist | B2AR arrestin | DRD3 antagonist
CCCN(CCC)C1CCc2ccc(O)cc2C1 (stereo unspecified) | 122* | -9 | 0% | .
C1=C(c2c[nH]c3ccccc23)CCN(Cc2ccccc2)C1 | -21 | -4 | 0% | -101*
c1ccc(C(OCCN2CCNCC2)c2ccccc2)cc1 | -1 | 4 | 0% | -68*
CCCCNC(C)Cc1ccccc1 (stereo unspecified) | -68 | -11 | 3% | -51*
COc1cccc(C(=O)C2CCCN(Cc3ccc(F)cc3)C2)c1 (stereo unspecified) | -24 | -22 | 0% | -56*
O=C(Cc1ccc(Br)cc1)N1CCN(Cc2ccccc2)CC1 | 0 | 1 | 0% | 4
NC(=O)CI | . | 5 | . | .
CC1=CC2/C=C(\C)CCC(O)C(O)/C=C/C(=O)C23C(=O)NC(CC(C)C)C3C1C (stereo unspecified) | -12 | ? | 0% | -74*
Cc1ccc2nc(N3CCC(C(=O)N4CCC5(CC4)OCCO5)CC3)sc2c1 | 5 | -3 | 0% | -51*
COc1cccc(CNCCc2c[nH]c3ccccc23)c1 | -21 | -2 | 0% | -54*
O=C(c1ccc2c(c1)N(Cc1c(F)cccc1Cl)C(=O)c1ccccc1S2)N1CCC2(CC1)OCCO2 | -5 | . | . | .
c1cc2c(c(N3CCNCC3)c1)OCCO2 | -24 | . | . | .
COc1ccccc1CCNCc1cc2c(cc1[N+](=O)[O-])OCO2 | 1 | -5 | -1% | -56*
COc1ccccc1N1CCN(Cc2cccc(OC)c2O)CC1 | -10 | -3 | -1% | -101*
COc1ccccc1CN1CCNCC1 | -5 | . | . | -6
CCC(=NCCc1c[nH]c2ccccc12)c1c(O)n(C)c(=O)n(C)c1=O | 65* | -41 | 0% | 29
Cc1ccc2c(c1)[C@]13CCCC[C@@H]1[C@H](C2)N(C)CC3 | 7 | . | . | .
CNC(C)Cc1ccccc1Sc1ccc(O)cc1 (stereo unspecified) | -21 | 3 | 0% | -73*
C=C[C@H]1CN2CC[C@H]1C[C@H]2[C@H](OC(=O)OCC)c1ccnc2ccc(OC)cc12 | -11 | . | . | .
COc1ccccc1N1CCN(Cc2ccccc2F)CC1 | -9 | 4 | 0% | -92*
NCCc1c[nH]c2ccccc12 | -38 | -11 | 3% | ?
S=P(N1CCCCCC1)(N1CC1)N1CC1 | 2 | . | . | 6
O=C(Nc1ccccc1)NC1CC2CCC(C1)N2 (stereo unspecified) | 0 | 0 | 0% | -26
Clc1cccc(N2CCNCC2)c1 | -76 | 0 | 0% | -76*
COc1ccccc1N1CCN(Cc2c(F)cccc2F)CC1 | -31 | 4 | 0% | -69*
SMILES | DRD3 agonist | TSHR antagonist | B2AR arrestin | DRD3 antagonist
COc1cc(/C=C/c2nc3ccccc3c(=O)n2-c2ccc(Br)c(C)c2)ccc1O | -4 | . | . | .
CC1=C[C@@H]2c3cccc4[nH]cc(c34)C[C@H]2N(C)C1 | 54* | -11 | -1% | -22
COc1ccc(Br)cc1CNCCc1ccc2c(c1)OCO2 | -6 | . | . | -19
NC(Cc1cc(O)c(O)cc1O)C(=O)O (stereo unspecified) | . | 15 | 0% | .
COC(=O)C1=C(c2ccc(-c3ccccc3)c(F)c2)C[C@@H]2CC[C@H]1N2C(=O)NCCc1ccccc1 | -27 | -71* | 3% | 6
CCC(=NCCc1c[nH]c2ccccc12)c1c(O)n(-c2ccc(C)cc2)c(=O)[nH]c1=O | -1 | 12 | 1% | 1
CCCC(C)(COC(N)=O)COC(=O)NC1CC1 (stereo unspecified) | 11 | . | . | .
c1ccc(CN2CCN(Cc3ccc4c(c3)OCCO4)CC2)cc1 | -15 | 3 | 0% | -76*
Cc1cc(C)cc(N2C(=O)NC(=O)/C(=C\c3cccn3-c3ccc(Cl)cc3)C2=O)c1 | -3 | 12 | 0% | -72*
C[C@H]1CC[C@@H]2[C@@H](C)[C@H]3[C@H](C[C@H]4[C@@H]5CC=C6CC(O[C@@H]7O[C@H](CO)[C@H](O)[C@H](O[C@@H]8O[C@H](CO)[C@@H](O)[C@H](O)[C@H]8O)[C@H]7O[C@H]7O[C@@H](C)[C@H](O)[C@@H](O)[C@H]7O)CC[C@]6(C)[C@H]5CC[C@]34C)N2C1 (stereo partly specified) | -1 | . | . | .
CCC(C(=O)Nc1ccccc1F)N1C(=O)CN=C(c2ccccc2)c2ccccc21 (stereo unspecified) | -15 | . | . | .
CC(C)Oc1ccc(CC2(CCc3ccncc3)C(=O)NC(=O)NC2=O)cc1 | 33* | -6 | -1% | 2
S=P(N1CCOCC1)(N1CC1)N1CC1 | 34* | . | . | -1
COC(=O)C1=C(c2ccc(S(C)(=O)=O)cc2)C[C@@H]2CC[C@H]1N2C(=O)N1CCC(O)CC1 | 33* | . | . | 17
Cc1ccc(CN2C3CCCC2CC(NC(=O)Nc2cccc(F)c2)C3)cc1 (stereo unspecified) | -17 | -13 | -1% | -99*
c1ccc2c(CN3CCCCCCC3)c[nH]c2c1 | -5 | 2 | 0% | -2
COc1ccc(CN2CCCC(C(=O)c3sccc3C)C2)cc1O (stereo unspecified) | -20 | -8 | 0% | -74*
COc1ccc(CC(C)NCCC(c2ccccc2)c2ccccc2)cc1 (stereo unspecified) | -20 | 9 | 0% | ?
COC1=CC=C2[C@H]3Cc4ccc(OC)c5c4[C@@]2(CCN3C)[C@H]1O5 | -15 | -3 | 0% | -66*
CC(=O)OCC1=C(C(=O)O)N2C(=O)[C@@H](NC(=O)CCC[C@@H](N)C(=O)O)[C@H]2SC1 | . | -6 | . | .
O=C(NCC1=C(c2cccc3ccccc23)C[C@@H]2CC[C@H]1N2Cc1ccco1)c1cccs1 | -13 | . | . | -51*
OC(c1ccccc1)(c1ccccc1)C1CN2CCC1CC2 (stereo unspecified) | 0 | -7 | 0% | -70*
CC[C@H]1CN(C)C[C@@]2(C(=O)OC)Cc3c([nH]c4ccccc34)C(=O)C[C@@H]12 | 28 | . | . | 0
CSc1ncc(CN2CCCC(C(=O)c3ccccc3SC)C2)cn1 (stereo unspecified) | -17 | 0 | -1% | -19
O=C(CCN1CCN(CCO)CC1)N1c2ccccc2Sc2ccc(C(F)(F)F)cc21 | -34 | -6 | 0% | -74*
SMILES | DRD3 agonist | TSHR antagonist | B2AR arrestin | DRD3 antagonist
N#CC(C#N)=NNc1ccc(-n2ccc(C(F)(F)F)n2)cc1 | 23 | -76* | -1% | -2
O=[N+]([O-])c1ccc(NC2CCCC2)c2ccncc12 | 4 | 18 | 0% | 15
CCOC(=O)/C=C(C)/C=C/C[C@@H](C)CCCC(C)C | 0 | . | . | .
COC(=O)[C@]12CCC(C)(C)C[C@H]1[C@H]1C(=O)C=C3[C@@]4(C)C=C(C#N)C(=O)C(C)(C)[C@@H]4CC[C@@]3(C)[C@]1(C)CC2 | -20 | . | . | .
[S]=[Sb](=[S])[S][Sb](=[S])=[S] | 5 | . | . | .
CC1CCN(CC#CCOc2ccc(Cl)cc2)CC1 | -26 | -12 | 0% | -105*
O=[N+]([O-])c1cccc(O)c1 | 3 | 0 | 0% | 13

Bioassay records (PubChem)
